Measurements reported in PubChem BioAssay AID540335 (Broad Institute, 2011).
The whole screen tested about 1,300 compounds, of which about 270 (21%) were called active. A selection follows. Entries with a potency or affinity are not part of this list. Unmarked numbers belong to inactive results.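 How the source made its calls: active means dose-dependent rise or fall in viability, either side of zero, with half-maximal concentration at or below a set limit; inconclusive means flat curve at 30 to 70% viability loss, or poor fit; inactive means flat within 30% either way, or potency beyond limit.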

Experiment: proliferation inhibition in MITF-low A375 cells – cell-based, cherry-pick samples, set 2, counter-screen for MITF modulator project, dose response (AID 540335);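 further: A375 human melanoma cells which do not depend on MITF; 0% = median of neutral control wells and 100% = double that signal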
Details: CellTiter-Glo ATP luminescence, 24 h; series mostly up to 35 µM; activity change, negative = decreased viability: at the top concentration

Compound | activity change, negative = decreased viability
COc1ccc(C(=O)NCCSc2ccccc2C)cc1 | -8.17%
Nc1c(N(CCC2=CCCCC2)C(=O)COc2ccc([N+](=O)[O-])cc2)c(=O)[nH]c(=O)n1Cc1ccccc1 | -29%
CN1CCN(c2ccc(NC(=O)c3ccc([N+](=O)[O-])o3)cc2Cl)CC1 | -1.44%
CN1CCN(c2ccccc2NC(=O)c2ccc([N+](=O)[O-])o2)CC1 | -26.5%
CC(=O)SC(C[N+](=O)[O-])c1cn(C(C)=O)c2ccccc12 (stereo unspecified) | 22.6%
CC(C)(C)C(=O)Cn1ncc(Cl)c(Cl)c1=O | 55.4%
C=C1C(=O)O[C@@]23[C@H]1CC[C@@H](C)[C@@H]2CC[C@@]1(C)O[C@@H]31 | 2.09%
CCCC(=O)N1CCN(c2ccc(NC(=O)c3ccc([N+](=O)[O-])o3)cc2)CC1 | 11.4%
CCN(CC)CCNC(=O)c1ccc(NC(=O)c2cccc(S(=O)(=O)N3c4ccccc4CC3C)c2)cc1 (stereo unspecified) | -12.4%
O=C(Nc1ccc(N2CCN(C(=O)c3ccc(Cl)cc3)CC2)cc1)c1ccc([N+](=O)[O-])o1 | 20.7%
O=C(/C=C/c1ccc(Cl)c([N+](=O)[O-])c1)c1ccc(O)cc1 | 24.9%
O=C(N/N=C/c1ccc([N+](=O)[O-])s1)c1ccccc1Br | -17.8%
COc1cc(NC(=O)c2ccc([N+](=O)[O-])o2)ccc1NC(=O)c1cccs1 | -28.9%
CN(C(=O)/C=C/c1ccc([N+](=O)[O-])s1)c1ccccc1 | -12.6%
Cc1scc(C(=O)N/N=C/c2ccc([N+](=O)[O-])o2)c1C | -10.2%
CCCCCCN1C=CC(=C2C(=O)c3ccccc3C2=O)C=C1 | -11.3%
O=C1CN(C(=O)Cn2ncc(Cl)c(Cl)c2=O)c2ccccc2N1 | 36.1%
Cc1ccc(C(=O)N/N=C/c2ccc([N+](=O)[O-])s2)cc1 | -10.8%
Cc1ccc(C)c(C(=O)Cn2ncc(Cl)c(Cl)c2=O)c1 | 78.1%
Clc1cccc(-c2nc(-c3ccccn3)no2)c1 | -22.9%
C=CCNc1nc(-c2ccccn2)nnc1-c1ccccc1 | -21.7%
O=C(Nc1ccc(S(=O)(=O)N2CCCCCC2)cc1)c1[nH]ncc1[N+](=O)[O-] | -21%
O=C(O)c1ccc(N/N=C/c2ccc(OC(=O)c3cccc(Cl)c3)cc2)cc1 | 1.31%
CC(C)CC(=O)NC(c1cccs1)c1ccc2cccnc2c1O (stereo unspecified) | -35.5%
O=C(CCl)Nc1ccc(Sc2ccc(NC(=O)CCl)cc2)cc1 | 75.1%
COc1ccccc1-c1nc(-c2ccc(C)nc2OC)no1 | 10.9%

Compound | activity change, negative = decreased viability
COc1ccccc1-c1nnc(-c2ccc(C)cc2)o1 | 7.71%
Cn1c(SC2=CS(=O)(=O)c3ccccc32)nc2ccccc21 | -10.8%
CCN1CCc2c(sc(NC(=O)c3ccc(S(=O)(=O)N4CCCCCC4)cc3)c2C(=O)NC)C1 | -9.09%
CC1(C)CC(NC(=O)c2ccc(Cl)c(S(=O)(=O)N(Cc3ccccc3)c3ccccc3)c2)CC(C)(C)N1 | -56.2%
C#CC(=O)N(c1ccc(OC)cc1OC)C(C(=O)NC1CCCC1)c1cccs1 (stereo unspecified) | -6.23%
COc1ccc(C(C(=O)NC2CCCCC2)N(C(=O)CCl)c2ccc(OC)cc2)cc1 (stereo unspecified) | -7.56%
C(#Cc1ccccc1)C[N+]1(CC#Cc2cccc3ccccc23)CCCC1 | -24.6%
CCOc1ccc2nc(C)cc(Nc3cccc([N+](=O)[O-])c3)c2c1 | -48.8%
CC(=O)OCCNc1cc(Sc2nc3ccccc3[nH]2)c2nonc2c1[N+](=O)[O-] | 1.78%
O=C(Nc1cc(-c2nc3ncccc3o2)ccc1Cl)c1ccc([N+](=O)[O-])o1 | -5.78%
O=C(O)c1cccc(N/N=C/c2ccc(OC(F)(F)F)cc2)c1 | 14.9%
O=C(Cn1ncc(Cl)c(Cl)c1=O)NCC1CCCCC1 | -26.7%
O=C(CSc1ccccn1)c1ccc2c(c1)OCO2 | 9.9%
COc1ccc(C(=O)/C=C(\C)Nc2ccc3c(c2)OCO3)cc1 | 0.308%
Cc1cc(C(=O)CN2C(=O)c3ccccc3S2(=O)=O)c(C)n1-c1ccccc1 | 6.79%
Cc1cccnc1NC(=O)NC(=O)c1ccc(C(C)(C)C)s1 | 3.2%
COc1ccc(CCn2c(=S)[nH]c3cc(C(=O)NCc4ccco4)ccc3c2=O)cc1OC | -33.1%
Cc1cc(C)c2sc(N(CCCN(C)C)C(=O)COc3ccc(Cl)cc3)nc2c1 | -86.6%
CN(C)CCCNc1nc2sc3c(c2c(=O)n1CCc1ccccc1)CCCCC3 | -16.3%
COc1ccc(-n2cc(-c3ccc(C)cc3)[n+]3c2SCC3)cc1 | -17.9%
O=C(NCC1CCCCC1)C1(CC2CC(c3cccc(Br)c3)=NO2)CCNCC1 (stereo unspecified) | -96.6%
Cc1ccc(C(C)C)c(OCc2nn(CC(=O)c3ccc(Cl)cc3)c3[n+]2CCCCC3)c1 | -95.6%
CCOC(=O)N1C(=O)[C@@](CC)(c2ccccc2)N1C(=O)OCC | 4.08%
O=C(N/N=C/c1ccc([N+](=O)[O-])o1)c1ccccc1-n1cccc1 | -22.6%
COC(=O)C1=C(C)N(Cc2ccccc2)C(=NCC(C)C)N[C@H]1c1cccc(C(F)(F)F)c1 | -96.9%
